# Assay outcomes (PubChem)
# Menin MLL FP FL = displaces fluorescein MLL peptide from human menin; 290,000 tested, under 10 active; Fluorescence polarization, fluorescein-MLL peptide displacement from menin; FP activity change, % at 61.4 µM; AID 1766; active = well fitted curve in the direction sought with a large enough effect in the polarisation, not every such curve was filed as active; inconclusive = small, poorly fitted or top-dose-only effect, or effect the other way, or a change in a side signal; inactive = no such curve, though single readings can be large or run the other way; the % refers to the polarisation; note: % of control where 0% means no effect
# CXXC DNA block = inhibitors of human MLL CXXC domain-DNA interaction | Q03164 | MLL-CXXC / FITC-HOXA9 DNA fluorescence polarization | Potency, µM (series often up to 115 µM), for the others: at the highest dose activity change, negative = inhibition, hits mostly inhibitors | 0.037% of 290,000 active | AID 2662; active = well fitted inhibition curve with a large enough effect in the polarisation, with a control signal flat, not every such curve was filed as active; inconclusive = small, poorly fitted or top-dose-only effect, or effect the other way, or a change in a side signal; inactive = no such curve, though single readings can be large or run the other way; the % refers to the polarisation; note: potency is the fitted concentration of half-maximal effect
#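 Fluorescence polarization: 7 uM MLL-CXXC (stock) preincubated 5 min with compounds, then 50 nM fluorescein-HOX-A9 DNA (stock) added; 30 min ambient. Buffer 50 mM Tris-HCl pH 7.5, 50 mM NaCl, 1 mM DTT, 0.05% BSA.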
# MBNL1 CUG block = blocks human MBNL1 binding to CUG repeat RNA; Q9NR56; Potency, µM (highest dose often 57.5 µM), for the others: at the highest dose activity change, negative = inhibition, actives largely listed as inhibitors; 0.036% of 280,000 active; TR-FRET MBNL1-His/biotin-(CUG)12 binding, 665/545 ratio; active = well fitted inhibition curve with a large enough effect in the signal ratio, with a control signal flat, not every such curve was filed as active; inconclusive = small, poorly fitted or top-dose-only effect, or effect the other way, or a change in a side signal; inactive = no such curve, though single readings can be large or run the other way; the % refers to the signal ratio; note: potency is the fitted concentration of half-maximal effect; % is set by controls: 0 for no effect and ±100 for the full control effect
#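 MBNL1-His + Biotin-(CUG)12, cpd titration 92 nM–58 uM; Tb anti-His Ab 0.055 ng/ul, SA-XL665 5 nM (final); 60 min RT; ratiometric 665/545 nm, Ex 340 nm; normalized to buffer and full-complex controls.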
# Menin-MLL TR inh = displaces Texas Red mutant MLL peptide from human menin; O00255; Menin + Texas Red MLL mutant peptide, fluorescence polarization; Potency, µM (top dose mostly 61.6 µM), without a hit: at the top dose FP activity change, negative = inhibition, usual class: inhibitors; 0.23% of 270,000 active; AID 1768; active = well fitted inhibition curve with a large enough effect in the polarisation, with a control signal flat, not every such curve was filed as active; inconclusive = small, poorly fitted or top-dose-only effect, or effect the other way, or a change in a side signal; inactive = no such curve, though single readings can be large or run the other way; the % refers to the polarisation; note: potency is the fitted concentration of half-maximal effect; % of control where 0% means no effect
# MBNL1-CUG FRET = confirmation of inhibitors of human MBNL1-poly(CUG) RNA binding | shares compounds with MBNL1 CUG block | TR-FRET MBNL1-His / biotin-(CUG)12 binding, 60 min | Potency, µM (top dose mostly 57.6 µM), inactives show at the top dose activity change, negative = inhibition, usual class: inhibitors | 50% of 140 active | AID 493199
# MBNL1-CUG Alpha = confirmation of MBNL1-(CUG)12 RNA binding inhibitors, orthogonal format; shares compounds with MBNL1 CUG block; 30% of 140 active; AlphaScreen MBNL1-His / biotin-(CUG)12 binding; Potency, µM (titrated, usually from 57.7 µM), for the others: at the top dose activity, negative = inhibition, actives largely listed as inhibitors
# MBNL1 HTRF CS = counter-screen for MBNL1-poly(CUG) RNA binding inhibitors. 20% of 120 active. shares compounds with MBNL1 CUG block. Potency, µM (top dose mostly 57.6 µM), inactives show at the highest dose activity, negative = inhibition, usual class: inhibitors. His-Menin/biotin-MLL peptide TR-FRET counterscreen
# * hit, by the source's call; ? = inconclusive; . = no result shown; [ ] = another dose, or the depositor's remark. The sample as a whole holds a higher share of hits than the screen did. Unless noted, calls come from the whole dose curve; as a rule, active = well fitted curve in the direction sought with a large enough effect; inconclusive = small, poorly fitted or top-dose-only effect, or another doubt; inactive = no such curve, though single readings can be large; an effect the other way counts as inactive or inconclusive.
SMILES,Menin MLL FP FL,CXXC DNA block,MBNL1 CUG block,Menin-MLL TR inh,MBNL1-CUG FRET,MBNL1-CUG Alpha,MBNL1 HTRF CS
COc1ccc(CCNC(=O)C2CC(=O)N(c3ccccc3)C2)cc1OC (stereo not given),-2,-7%,11%,-22%,-5%,-2%,1%
CCC(=O)NC[C@H](Cc1ccc(OCCc2nc(-c3ccccc3)oc2C)cc1)N/C(C)=C\C(=O)c1ccc(C(F)(F)F)cc1,2,.,.,9%,.,.,.
COC(=O)N1C2=C(c3ccccc3[C@@H]1CC(=O)Nc1ccc3cc4ccccc4cc3c1)[C@@H]1C(=O)N(c3ccccc3)C(=O)[C@@H]1[C@H](C)C2,1[11.7 µM],.,.,?,.,.,.
COc1ccc(C(=O)NNC(=O)C(Cc2ccc(O)cc2)NC(=O)c2ccccc2NC(=O)c2ccc(OC)cc2)cc1 (stereo not given),-1,12%,?,?,.,.,.
OC1(c2ccc(Cl)cc2)CCN(Cc2cn[nH]c2-c2ccccc2)CC1,-3,-1%,10µM*,.,41µM*,-10%,-12%
C[C@H]1Cc2c(COc3ccccc3)nc3c(c2CO1)CN(S(=O)(=O)c1ccc(Cl)c2nonc12)CC3,10[11.7 µM],.,.,-6%[11.7 µM],.,.,.
COc1cccc(-c2nnc3n2N=C(c2c(OC)cccc2OC)CS3)c1,-5,.,.,-24%,.,.,.
CCCCN1C(=O)NC2NC(=O)NC21 (stereo not given),4,3%,5.6µM*,7%,3.3µM*,1.2µM*,?
CC1(C)Cc2c(c(-c3ccccc3)[nH]c(=O)c2C#N)CS1,2,-2%,-1%,-28%,.,.,.
CC(C)(C)c1ccc(S(=O)(=O)/C=C\C#N)cc1,42,.,.,0%[24.8 µM],.,.,.
COc1ccc(NC(=O)NC(C(F)(F)F)C(F)(F)F)cc1,2,-4%,32µM*,-2%,?,-2%,?
c1csc(C(c2nnnn2C2CCCCC2)N2CCCC3(CCCCC3)C2)c1 (stereo not given),1,1%,25µM*,0%,-19%,-21%,-4%
CC(=O)c1ccc(NC(=O)Nc2cccnc2)cc1,.,9%,28µM*,.,21µM*,-9%,29µM*
N#CC1=C(N)OC2=C(CN(Cc3ccccc3)C/C2=C\c2cccnc2)C1c1cccnc1 (stereo not given),?,-8%,?,?,.,.,.
CN1CCc2cc(NC(=O)Nc3cccnc3)ccc21,1,12%,.,-20%,?,-39%,.
CCO/C=C1/C(=O)N(Cc2ccccc2)C(=O)c2ccccc21,-3,13%,16µM*,-15%,-60%,52µM*,3%
CCCNC(=O)Nc1cc(OC)c(OC)cc1Cc1nccc2cc(OC)c(OC)cc12,-12,-4%,25µM*,3%,13µM*,0%,?
